Sampled rows, rich in hits. Any-hit rate of the full collection: about 2.8%.
HTRA1 inhibitor = inhibitors of human serine peptidase HTRA1; inhibition, % at 5.96 µM; AID 504803; recombinant HTRA1, FP-rhodamine activity-based probe, fluorescence polarization; actives 0.5% (n = 340,000); Q92743; in the data active = inhibition above about 36%;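 also: 0% = enzyme with DMSO and 100% = wells lacking enzyme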
pPAFAH FP inh = pPAFAH (human) enzyme inhibition. inhibition, % at 3.39 µM. Q13093. recombinant pPAFAH, FP-rhodamine probe fluorescence polarization. actives 1.5% (n = 330,000). AID 463082;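 active = inhibition above the mean inhibition across the screen plus 3 SD, cut at about 25% in these data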;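 also: inhibitors block binding of the rhodamine activity-based probe so polarization drops; 0% = enzyme with DMSO and 100% = wells lacking pPAFAH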
Target sequence (Q13093 whole entry, looked up): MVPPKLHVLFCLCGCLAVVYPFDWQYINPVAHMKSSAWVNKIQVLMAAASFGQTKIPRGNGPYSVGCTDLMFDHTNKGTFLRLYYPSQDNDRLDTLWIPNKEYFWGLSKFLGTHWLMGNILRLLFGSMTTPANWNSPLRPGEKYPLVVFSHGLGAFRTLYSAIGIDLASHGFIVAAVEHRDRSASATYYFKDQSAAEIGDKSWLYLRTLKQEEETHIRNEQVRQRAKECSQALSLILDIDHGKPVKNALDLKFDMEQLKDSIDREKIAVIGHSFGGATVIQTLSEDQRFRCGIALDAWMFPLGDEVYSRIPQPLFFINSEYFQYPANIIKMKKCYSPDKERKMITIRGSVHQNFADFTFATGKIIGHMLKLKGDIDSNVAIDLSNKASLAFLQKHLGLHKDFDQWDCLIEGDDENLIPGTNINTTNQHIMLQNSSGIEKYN
DAGLB inhibitor = blocks human DAGLB lipase activity. Q8NCG7. HEK293T DAGLB membrane lysate, EnzChek fluorogenic substrate. inhibition, % at 5.17 µM. actives 0.059% (n = 340,000); in the data active = inhibition above about 34%;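 also: 0% = enzyme with vehicle and 100% = wells lacking enzyme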
PAFAH2 FP inh = inhibitors of human PAFAH2 | recombinant PAFAH2, FP-rhodamine activity probe, fluorescence polarization | inhibition, % at 3.39 µM | actives 0.99% (n = 340,000) | AID 492956;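 active = inhibition above the mean over all tested compounds plus 3 SD, cut at about 30% in these data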;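 also: inhibitors block probe labeling of enzyme so polarization drops; 0% = enzyme with DMSO and 100% = wells lacking PAFAH2 protein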
PAFAH1B3 FP inh = inhibitors of human PAFAH1B3 | inhibition, % at 3.39 µM | recombinant PAFAH1B3, FP-rhodamine probe, fluorescence polarization | actives 0.28% (n = 340,000) | Q15102;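 active = inhibition above the screen-wide average of all tested compounds plus 3 SD, cut at about 25% in these data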;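 also: 0% = enzyme with DMSO only and 100% = wells lacking PAFAH1B3 protein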
PAFAH1B2 inh = inhibitors of human PAFAH1B2. actives 1.2% (n = 340,000). inhibition, % at 3.39 µM. recombinant PAFAH1B2, FP-rhodamine activity probe, fluorescence polarization. P68402;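 active = inhibition above the mean of all tested compounds plus 3 SD, cut at about 24% in these data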;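 also: 0% = enzyme with DMSO and 100% = wells lacking PAFAH1B2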
PAFAH2 FP conf = confirmation of human PAFAH2 inhibitors. actives 65% (n = 2,300). shares compounds with PAFAH2 FP inh. inhibition, % at 3.39 µM. recombinant PAFAH2, FP-rhodamine activity probe, fluorescence polarization;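 active = mean inhibition over three repeats above a set limit taken from the earlier primary screen, cut at about 30% in these data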;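 also: inhibitor blocks binding of rhodamine activity probe so polarization falls; 0% = enzyme with DMSO and 100% = wells lacking PAFAH2 protein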
* hit, by the source's call; · = no result given.

SMILES	HTRA1 inhibitor	pPAFAH FP inh	DAGLB inhibitor	PAFAH2 FP inh	PAFAH1B3 FP inh	PAFAH1B2 inh	PAFAH2 FP conf
CC(=O)c1c(C)[nH]c(C(=O)OCC(=O)N2CCc3ccccc3C2)c1C	0	0	1	30*	9	3	22
O=C(O)/C(=C\c1ccc(Cl)c([N+](=O)[O-])c1)c1ccc(S(=O)(=O)N2CCCCC2)s1	-36	18	12	32*	14	21	8
Cc1ccccc1OCCOc1cccc(/C=N/NC(=O)Cc2nnc(N)s2)c1	-26	9	-1	33*	-4	4	16
O=c1oc(-c2ccc(Br)cc2)nc2ccccc12	-6	-6	-1	76*	4	-5	70*
O=C1/C(=C/c2ccc(Br)cc2)Oc2cc(O)ccc21	-14	21	-10	25	10	17	·
CCOC(=O)c1ccc(COC(=O)c2nonc2N)cc1	-4	4	1	8	8	4	·
CCN(CC)S(=O)(=O)c1cc(NC(=O)COC(=O)c2ccc(NC(=O)CC#N)cc2)ccc1C	-25	20	-4	51*	-21	-9	50*
COc1cccc(/C=C/C(=O)OCC(=O)NC2CCCCCCC2)c1	-21	14	-3	96*	1	7	82*
CCn1nc(NS(=O)(=O)c2ccccc2[N+](=O)[O-])c2cc3cccc(C)c3nc21	-13	17	13	10	8	7	·
Cc1ccc(C(=O)OCC(=O)NC(C)c2ccccc2)cc1C (stereo not given)	-2	17	-6	75*	4	-3	63*
O=c1oc(-c2cccs2)nc2sc3c(c12)CCC3	-2	-4	-2	56*	8	4	48*
CCN(C(=O)CSc1cc(C)c2ccccc2n1)C1CCS(=O)(=O)C1 (stereo not given)	-2	4	-1	-2	4	3	·
c1ccc(Nc2nc(-c3ccccn3)cs2)cc1	14	1	0	4	4	2	·
CN(C)C(=O)c1ccc(Nc2ncnc3sc4c(c23)CCCCC4)cc1	-6	1	2	0	-2	-2	·
COC(=O)c1sccc1NC(=O)CSc1ccccc1N	-2	-3	-1	2	6	6	·
CC1CCc2sc(C(=O)OCC(=O)NCc3ccc(F)cc3)cc2C1 (stereo not given)	-6	-1	-6	46*	9	0	40*
N#Cc1ccccc1S(=O)(=O)N1CCN(CC(=O)NC(=O)NC2CCCCC2)CC1	-6	-3	-5	3	4	-1	·
CCOCc1c(C(=O)OCC(=O)Nc2ccc(C)c(S(=O)(=O)N(C)C)c2)oc2ccccc12	-34	2	-8	58*	4	6	45*
O=C(Cc1ccc(Br)cc1)N1CCOCC1	6	5	1	5	6	-5	·
Cc1ccccc1C(=O)NCC(=O)NNC(=O)c1cccc(Cl)c1	3	1	2	11	5	5	·
Cc1cc(C)nc(SCc2ccc(C(=O)N/N=C/c3ccc(C(=O)O)cc3)cc2)n1	-18	3	0	-4	10	-3	·
CC1CCCN(c2nc3ccccc3nc2C(C#N)S(=O)(=O)c2cccs2)C1 (stereo not given)	7	6	5	22	-4	8	·
COc1ccc(CCNC(=O)COC(=O)/C=C/c2ccc(OC)c(OC)c2)cc1	-8	5	-1	39*	8	6	26
O=C(NCc1ccco1)C1(c2ccccc2)CCCC1	-3	6	2	5	12	14	·
Cc1cccc(NC(=O)C(=O)C2C(=O)Nc3ccccc32)c1 (stereo not given)	6	-2	2	36*	1	7	29
SMILES	HTRA1 inhibitor	pPAFAH FP inh	DAGLB inhibitor	PAFAH2 FP inh	PAFAH1B3 FP inh	PAFAH1B2 inh	PAFAH2 FP conf
Cc1nc2sc3c(c2c(=O)o1)CCC3	10	-7	0	60*	4	8	50*
CCN(CC)CCCn1c2c(c(SCC(=O)N3CCc4ccccc43)nc1=O)CCC2	4	4	4	3	4	4	·
COc1ccc(C(=O)OCC(=O)NC2CCCC2)cc1OC	3	6	0	76*	5	2	80*
Cc1csc(=O)n1CCC(=O)OCC(=O)Nc1cc([N+](=O)[O-])ccc1Cl	-8	2	2	-1	9	2	·
CNC(=S)Nc1ccc(C23CC4CC(CC(C4)C2)C3)cc1	-28	3	0	-2	1	21	·
CCc1nnc(NC(=O)CCC(=O)N2CCN(Cc3ccc(F)cc3)CC2)s1	5	1	0	1	7	-2	·
CN(C)c1ccc(C(=O)OCC(=O)NCC2CCCO2)cc1 (stereo not given)	-1	8	0	62*	2	1	56*
CCN(CC)C(=O)Cn1cc(S(=O)(=O)CC(=O)N2CCOCC2)c2ccccc21	0	-1	2	-7	3	4	·
Cc1nn(-c2cc(N3CCCCC3)ccc2N)c(=O)c2ccccc12	7	1	2	0	4	2	·
C=CCSC1=N/C(=C\c2ccc3c(c2)OCO3)C(=O)S1	-7	9	-5	32*	10	-2	31*
O=C(Nc1cccc(Cl)c1)c1ccccc1	-12	2	-3	10	6	-9	·
Cc1cccc(-c2nc3ccccc3c3nncn23)c1	-30	-6	-5	159*	-1	-1	5
O=C(NC1CCCC1)c1sc(=S)n2c1[nH]c(=O)c1ccccc12	7	15	5	39*	22	22	32*
COc1ccc(/C=C/C(=O)ONC2=NCCCCC2)cc1OC	8	4	-5	51*	-1	2	44*
Cc1ccc(S(=O)(=O)N2CCCCC2)cc1NC(=O)COC(=O)c1c(F)cccc1F	-3	6	-4	38*	7	-3	23
CCOC(=O)c1c(NC(=O)CN2CCN(S(=O)(=O)c3cc(Cl)ccc3Cl)CC2)sc(C(=O)N(C)C)c1C	-59	·	-1	0	3	1	·
CCOc1ccccc1-c1nc(-c2cc3ccc(C)cc3[nH]c2=O)no1	-1	-1	-1	52*	0	-3	32*
CCCOc1cccc(-c2nc3ccccc3c(=O)o2)c1	-4	-16	6	64*	5	2	59*
C[C@H]1COC(=O)[C@H](Cc2ccc(F)cc2)C/C=C\C[C@H](CC(=O)NCCO)C(=O)N1	4	1	-5	-4	8	10	·
COc1cccc(C(=O)OCC(=O)N2CCc3ccccc32)c1OC	-7	·	-1	43*	5	2	43*
Cc1ccc(S(=O)(=O)Nc2c(O)ccc3ccccc23)cc1	·	14	·	·	·	·	·
O=C(NNC(=O)c1cccc(O)c1)Nc1ccc([N+](=O)[O-])cc1	-7	-3	0	49*	7	4	1

From PubChem
